# Source: PubChem
# FMDV inh: foot and mouth disease virus antiviral activity. 410,000 tested, 1.2% active. FMDV antiviral cell-based qHTS. AID 1159524. Potency, µM (top dose mostly 57.9 µM), for the others: top-dose activity change, negative = inhibition, hits mostly inhibitors; calls by dose curve; tested in HEK293T cells; also: read-out not given here; potency is read from the fitted curve at half-maximal effect; % is scaled to controls: 0 for no effect and ±100 for the full control effect; nearly all actives have a fitted effect of over 45% in size
# Cycloheximide cs: affects cycloheximide protein synthesis inhibition readout, counter-screen | cell reporter, cycloheximide protein synthesis inhibition counterscreen | max response, % | 300,000 tested, 12% active | AID 2314; in the data active = max response mostly above about 13%, no sharp cut-off; inactive = mostly below about 14%; also: read at 38.3 µM for the half of the compounds with a filed dose; 0% is about no effect
# Sm TGR block: inhibitors of Schistosoma mansoni thioredoxin glutathione reductase; Q962Y6; purified TGR, DTNB reduction, TNB absorbance 405 nm; Potency, µM (top dose mostly 114 µM), inactives show at the highest dose activity change, negative = inhibition, actives largely listed as inhibitors; 360,000 tested, 3% active; AID 485364; active = well fitted inhibition curve with a large enough effect; inconclusive = small, poorly fitted or top-dose-only effect; inactive = no such curve, though single readings can be large or run the other way; also: potency is read from the fitted curve at half-maximal effect; % is scaled to controls: 0 for no effect and ±100 for the full control effect; nearly all actives have a fitted effect of over 60% in size
#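 First, TGR (20 nM dispensed) and NADPH were mixed with compound. Second, a 15 min room-temperature incubation followed. Third, further NADPH and then DTNB were added to start the reaction. Finally, TNB absorbance was monitored kinetically.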
# Shiga toxin inh: blocks Shiga toxin action in Vero cells. Vero cells, Shiga toxin protein synthesis inhibition reporter. inhibition, % at 38.7 µM. 290,000 tested, 9.2% active. AID 2315; in the data active = inhibition mostly above about 28%, no sharp cut-off; inactive = mostly below about 43%; also: 0% is about no effect
# * marks the source's active call; other numbers are inactive results; ? = inconclusive; . = not tested or not shown; [ ] = another dose, or the depositor's remark. In the library only some 12% were active in any assay of this set; here they are far more common.
SMILES,FMDV inh,Cycloheximide cs,Sm TGR block,Shiga toxin inh
COc1ccc(S(=O)(=O)n2nc(-c3cc(OC)c(OC)c(OC)c3)cc2N)cc1OC,0%,0,9%,2
CCCCCC1=CCC/C1=N\NC(=O)c1ccc2c(c1)OCO2,-6%,19*,-9%,27
COc1ccc(-c2cn3c(n2)sc2cc(C(=O)NCC(C)c4ccccc4)ccc23)cc1 (stereo not given),-10%,.,79µM*,.
CCOC(=O)Nc1ccc2c(c1)N(C(=O)N1CCN(C)CC1)c1ccccc1S2,0%,-2,-2%,14
COC(=O)c1cc(=O)n(Cc2ccc3c(c2)OCO3)c(=Nc2ccccc2)s1,35µM*,-1,-5%,11
C/C(CC(=O)Nc1ccc(N(C)C)cc1)=N\NC(=O)c1ccc(Cl)cc1,3%,27*,-27%,32
O=C(Nc1ccc2c(c1)OCO2)c1cnc2n(c1=O)CCS2,39%,29*,-8%,49*
CC(C)=C(NC(=O)c1ccccc1)C(=O)N/N=C/c1ccc(O)cc1,78%,31*,-12%,-2
COc1ccc(-c2cc(N)n(S(=O)(=O)c3c(F)c(F)c(F)c(F)c3F)n2)cc1OC,?,14*,2.5µM*,33*
CCOC(=O)Cc1csc(NC(=O)c2ccc(Br)o2)n1,9%,38*,3%,36*
Cc1ccc(C(=O)c2oc3ccccc3c2NC(=O)COc2ccc(C(C)(C)C)cc2)cc1,13%,.,5%,.
Cc1c(C(=O)NCc2ccc3c(c2)OCCO3)sc(=O)n1Cc1ccc(S(=O)(=O)N(C)C)cc1,14µM*,.,.,.
O=C(NCc1cccc(Cl)c1)C1CCCN(c2ncnc3onc(-c4ccc(F)cc4)c23)C1 (stereo not given),0%,.,-2%,.
CC(C)(C)n1cnc2cc(NCc3ccccc3O)ccc21,29%,49*,0%,66*
CCCSc1ccc(C(=O)Nc2ccc(Cl)cc2)cn1,-4%,28*,-3%,43
COc1cccc(/C=N/NC(=O)c2ccccc2NC(=O)c2ccco2)c1OC,0%,12,0%,38
Cc1ccc2c(c1)C(c1ccncc1)=NNC(c1ccc(C(C)C)cc1)=N2,.,7,1%,32*
Cc1ccc(NC(=O)c2ncn[nH]2)cc1,28%,19*,.,40
COC(=O)c1scc(-c2ccc(C)cc2)c1S(=O)(=O)N1CCN(c2ccc(OC)cc2)CC1,-23%,.,-3%,.
COc1ccccc1Nc1nc(N)nc(CSc2nnc(C)s2)n1,15%,1,-3%,11
O=S(=O)(Nc1cccc2ccccc12)c1cccs1,24%,9.3*,-17%,4
CC(=O)Nc1ccn(C2OC(C(COC(C)=O)NC(=O)C3CCCN3C(=O)OC(C)(C)C)C(OC(C)=O)C2OC(C)=O)c(=O)n1 (stereo not given),.,-5,.,-6
O=C(CSc1nc2c([nH]c3ccccc32)c(=O)n1-c1ccccc1)Nc1ccccc1C(F)(F)F,-6%,.,-11%,.
O=C(NC1CC(=O)N(c2cccc(F)c2)C1)c1ccc(S(=O)(=O)N2CCCC2)cc1 (stereo not given),-24%,.,-5%,.
c1coc(CNc2nc3nonc3nc2NCc2ccco2)c1,?,4,50µM*,-5
SMILES,FMDV inh,Cycloheximide cs,Sm TGR block,Shiga toxin inh
CN(c1cccnc1)c1ncnc2[nH]ncc12,-3%,-1,1%,2
Cc1ccc(C)c(N2CCN(C(=O)c3ccc(N4CCOCC4)c([N+](=O)[O-])c3)CC2)c1,-13%,-7,12%,16
Cc1ccsc1/C=N/NC(=O)C1C(=O)NCC1c1ccccc1 (stereo not given),25%,-2,2%,-4
COc1ccc(Oc2ncc3nc(C)c(=O)n(C4CC4)c3n2)cc1,-7%,.,.,.
COc1cc(-c2cc(C)c3cccc(OC)c3n2)cc2c1OCCN(C(=O)CCn1nc(C)cc1C)C2,-14%,.,.,.
Cc1nc(NC(=O)c2ccc(Br)o2)sc1C,13%,45*,-8%,63*
CCN(CC)CCC(=O)N1C/C(=C/c2ccccc2)C(=O)/C(=C\c2ccccc2)C1,3.5µM*,.,.,.
COc1ccc(-c2c(C)c3cc(O)ccc3oc2=O)cc1,8%,18*,-3%,24
O=Cc1cccn1-c1ccc2ccccc2c1,47%,29*,6%,42*
CC1Oc2ccccc2C=C1/C=N\NC(=O)c1cccnc1 (stereo not given),54%,20*,-2%,53*
O=C(CN1C(=O)c2ccccc2C1=O)c1ccccc1,25%,20,-4%,36
COc1ncc2nc(-c3cccs3)c(=O)n(Cc3ccc(F)cc3)c2n1,12%,.,.,.
CC1CCN(c2nc3nonc3nc2Nc2ccc(F)cc2)CC1,28µM*,-4,-4%[57.1 µM],-12
